# From PubChem
# Coupling enz = coupling enzyme interference in Giardia aldolase counter-screen | coupling enzyme system counterscreen, AmpLite Red fluorescence | 0.67% of 290,000 active | activity change, negative = inhibition, % at 58.2 µM, hits read low; in the data active = activity change below about -30%
#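 Counterscreen of the coupled detection system alone, without aldolase: glyceraldehyde-3-phosphate coupling enzymes plus AmpLite Red readout. Compounds at 57.5 uM final, 10 min RT preincubation, 20 min RT reaction, fluorescence 525/598 nm.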
# G9a block = blocks human histone lysine methyltransferase G9a; Q96KQ7; G9a H3K9 monomethylation, AlphaScreen, 2 h; Potency, µM (highest dose often 102 µM), without a hit: at the highest dose activity, negative = inhibition, hits mostly inhibitors; 8.8% of 350,000 active; AID 504332; note: potency is the fitted concentration of half-maximal effect; nearly all actives have a fitted effect of over 75% in size
# Target sequence (Q96KQ7 913-1193 limits assumed): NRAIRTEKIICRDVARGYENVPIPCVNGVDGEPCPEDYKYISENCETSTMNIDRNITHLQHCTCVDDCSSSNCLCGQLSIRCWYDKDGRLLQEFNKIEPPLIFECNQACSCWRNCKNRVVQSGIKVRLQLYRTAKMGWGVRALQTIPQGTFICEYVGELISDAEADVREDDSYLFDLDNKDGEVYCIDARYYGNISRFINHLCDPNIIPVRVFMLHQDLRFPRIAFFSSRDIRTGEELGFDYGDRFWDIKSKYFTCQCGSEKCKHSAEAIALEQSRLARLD
#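 AlphaScreen detection with an anti-monomethyl H3K9 antibody quantified product after a 2 h room-temperature reaction containing 500 nM biotinylated H3K9 peptide, 20 µM SAM and 20 nM enzyme, which had been preincubated 15 min with compound.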
# Sfp inh = blocks B. subtilis Sfp PPTase activity; Q9F4F7; Biochemical Sfp PPTase activity, qHTS; Potency, µM, inactives show largest response in the series, negative = inhibition, most hits filed as inhibitors; 3.5% of 310,000 active;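 note: the enzyme is Sfp with the accession as filed and its product quenches rhodamine fluorescence; potency is the fitted concentration of half-maximal effect; 0% = enzyme reaction without inhibitor and -100% = no enzyme wells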
#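 Fluorescence-quenching assay: 15 nM Sfp-PPTase preincubated 15 min at room temperature with compound, then 5 uM rhodamine-CoA and 12.5 uM BHQ-2-labelled YbbR peptide added. Fluorescence (ex 525/em 598 nm) read at start and after 30 min; difference gives rate.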
# Tau fluor cs = counter-screen for tau fibril formation inhibitors; tau K18 P301L Alexa594 fluorescence, heparin fibrillization; Potency, µM (titrated, usually from 57.7 µM), for inactives: at the top dose activity change, negative = decrease; 0.93% of 280,000 active; note: potency is the fitted concentration of half-maximal effect; nearly all actives have a fitted effect of over 55% in size
#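 Human tau K18 P301L (15 uM unlabeled, 0.24 uM Alexa 594-labeled) in 100 mM sodium acetate pH 7 with 20 uM heparin, 6 hr at 37 C. ThT 30 uM added, 1 hr ambient; Alexa 594 FP and total fluorescence read at 555/632 nm.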
# Tau FP inhib = inhibitors of human tau fibril formation. P10636. 0.39% of 280,000 active. K18 P301L tau heparin fibrillization, Alexa594 FP, 6 h. Potency, µM (series often up to 57.7 µM), for the others: at the top dose activity, negative = inhibition, usual class: inhibitors; note: potency is the fitted concentration of half-maximal effect; nearly all actives have a fitted effect of over 55% in size
# Target sequence (P10636 561-689 P618L limits assumed): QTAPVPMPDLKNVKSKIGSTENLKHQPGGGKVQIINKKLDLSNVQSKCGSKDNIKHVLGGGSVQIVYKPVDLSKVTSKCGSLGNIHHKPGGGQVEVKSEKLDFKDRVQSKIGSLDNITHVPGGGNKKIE
#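 Compound effects on tau fibrillization are measured by Alexa 594 fluorescence polarization (ex 555, em 632 nm). K18 P301L tau is used at 15 uM with 0.24 uM labeled tracer, and 20 uM heparin induces aggregation over 6 hr at 37 C.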
# Tau ThT inhib = tau fibrillization inhibition (ThT binding); P10636; recombinant tau K18 P301L (four-repeat tau fragment), heparin-induced fibrillization, ThT fluorescence; Potency, µM (highest dose often 57.4 µM), inactives show top-dose activity, negative = inhibition, usual class: inhibitors; 2.1% of 270,000 active; AID 1460; note: potency is the fitted concentration of half-maximal effect; nearly all actives have a fitted effect of over 55% in size
#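 Aggregation was driven by heparin (20 uM final) acting on recombinant tau […] bearing P301L in 100 mM sodium acetate pH 7; fibrils were detected with Thioflavin T.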
# Active calls of the source: *; ? = inconclusive; nt = no result given; [ ] = another dose, or the depositor's remark. An excerpt weighted towards active compounds, which were near 11% of everything screened. Unless noted, calls come from the whole dose curve; as a rule, active = well fitted curve in the direction sought with a large enough effect; inconclusive = small, poorly fitted or top-dose-only effect, or another doubt; inactive = no such curve, though single readings can be large; an effect the other way counts as inactive or inconclusive. Unless noted, % is set by controls: 0 for no effect and ±100 for the full control effect.
SMILES,Coupling enz,G9a block,Sfp inh,Tau fluor cs,Tau FP inhib,Tau ThT inhib
Cc1ccc(OCC(=O)Nc2cccc(-c3nc4ccccc4s3)c2)cc1,nt,2.5µM*,nt,?,-7%,?
COc1ccc(C(=O)CCN2CCN(c3ccccc3F)CC2)cc1,1,?,50µM*,-2%,1%,0%
CCC(=O)Nc1ccc(Nc2nc(C)c([N+](=O)[O-])c(Nc3ccc(NC(=O)CC)cc3)n2)cc1,-10,14%[59 µM],6%,-28%,?,28µM*
CCOC(=O)c1c(NC(=O)CSc2nc(-c3ccccc3)cc(C(F)(F)F)n2)sc(C)c1C,nt,6.3µM*,nt,?,-9%,?
COc1cc(/C=C/C(=O)c2ccc(O)cc2O)ccc1O,-1,nt,-30%,nt,nt,nt
CCC1(c2ccccc2)NC(=O)N(CC(=O)NCc2ccc(OC)cc2)C1=O (stereo not drawn),5,4%[59 µM],20%,nt,nt,nt
C=CCC(C)(O)c1cccs1 (stereo not drawn),5,nt,9%,-2%,0%,-2%
Cc1ccccc1CN1CCN(CC(=O)NCc2ccccc2)CC1,1,27%,18%,nt,nt,nt
COc1ccccc1NS(=O)(=O)c1ccc2oc(SCc3ccc(F)cc3)nc2c1,3,8%[59 µM],0%,18%,-2%,18%
O=c1c(CCc2ccccc2)nc2cnc(N3CCNCC3)nc2n1Cc1ccc(F)cc1,0,2%[12.7 µM],50µM*,nt,nt,nt
CC(=O)Nc1ccc(N(CC(O)Cn2c3ccccc3c3ccccc32)S(=O)(=O)c2ccc(C)cc2)cc1 (stereo not drawn),-1,10µM*,22%,?,?,9%
O=C(Nc1cccnc1Cl)c1ccc(=O)oc1,1,35µM*,?,-12%,7%,?
NC(=O)CN1CCN(Cc2ccc3c(c2)OCO3)CC1,1,-1%,13%,nt,nt,nt
CCOC(=O)Cc1csc(NC(=O)CN2CCOCC2)n1,2,4%,12%,nt,nt,nt
C=CCNc1nc(C(=O)OCC(=O)Nc2cccc(SC)c2)cs1,nt,56µM*,nt,nt,nt,nt
NC(=O)c1ccc(NC(=O)CSc2nncn2-c2ccccc2)cc1,5,22µM*,4%,nt,nt,nt
Cc1sc2ncn(CC(=O)N3CCN(c4ccccc4)CC3)c(=O)c2c1S(=O)(=O)N1CCN(c2ncccn2)CC1,nt,-43%[59 µM],nt,-9%,4%,-4%
Cc1ccccc1C(=O)NCC(=O)Nc1ccc(C)c(S(=O)(=O)N2CCCCCC2)c1,nt,5%,13%,nt,nt,nt
CC(NC(=O)CCCCCN1C(=O)c2ccccc2C1=O)c1ccc2c(c1)CCCC2 (stereo not drawn),2,8.9µM*,-18%,-20%,-1%,?
COc1ccc(/C(O)=C2/C(=O)C(=O)N(CC3CCCO3)C2c2ccc(O)c(OC)c2)cc1 (stereo not drawn),2,50µM*,2%,-8%,2%,-13%
N#C/C(=C\c1cccnc1)C(=O)Nc1cccc2ccccc12,0,50µM*,?,5%,3%,11%
Cc1[nH]n(-c2ccccc2)c(=O)c1N=Nc1cccc(Cl)c1,-8,nt,17%,nt,nt,nt
COc1ccc(C(=O)C2CCCN(C(=O)Cn3ccc(C)n3)C2)cc1OC (stereo not drawn),1,18%[0.501 µM],-8%,1%,-7%,1%
COc1cc(-c2nnc(SC/C=C/c3ccccc3)n2N)cc(OC)c1OC,-1,-2%[12.7 µM],11%,-2%,3%,-14%
CCO/C(C)=C1\C(=O)N(CC)c2ccccc21,3,50µM*,4%,2%,0%,-12%
SMILES,Coupling enz,G9a block,Sfp inh,Tau fluor cs,Tau FP inhib,Tau ThT inhib
CCCCNC(=O)CN1C(=O)c2cccnc2Sc2ccccc21,nt,-2%[59 µM],nt,-4%,-6%,-6%
Cc1ccc(-c2cc(C(=O)Nc3ccc(S(=O)(=O)Nc4nccs4)cc3)c3ccccc3n2)c(C)c1,-1,28µM*,20µM*,?,?,-13%
COc1ccc(Cn2c(CCC(=O)NCc3ccc(Cl)cc3)nc3cccnc32)cc1,nt,17%[59 µM],nt,-20%,-9%,?
Cc1ccccc1Nc1cc2ccccc2c(=O)[nH]1,-43*,?,-16%,-23%,?,?
CSc1ccc(S(=O)(=O)N2CCC(C(=O)N3CCc4ccccc4C3)CC2)cc1,2,40µM*,22%,nt,nt,nt
N#C/C(=N\Nc1ccc(S(=O)(=O)N2CCc3ccccc32)cc1)C(N)=S,8,16µM*,?,?,16%,14µM*
Cc1ccc(N=Nc2[nH]c3ccccc3c2O)cc1,-5,14µM*,-14%,2%,-11%,7%
CC(C)(C)c1ccc(C(=O)N2CCCC(c3nc4c(nnn4Cc4cccc(F)c4)c(=O)[nH]3)C2)cc1 (stereo not drawn),nt,-10%[59 µM],nt,-15%,8%,?
O=C(c1ccco1)N1CCN(S(=O)(=O)c2ccc(Br)s2)CC1,9,13µM*,?,3%,5%,-12%
CCOC(=O)N1CCN([N+]([O-])=NOc2cc(O/N=[N+](\[O-])N(CC)CC)c([N+](=O)[O-])cc2[N+](=O)[O-])CC1,-12,nt,14%,nt,nt,nt
Cc1ccc2nc(N(CCCN(C)C)C(=O)COc3ccc(Cl)cc3)sc2c1,1,?,89µM*,-30%,?,-8%
CCN(CC)c1ccc(C=Nc2ccc(C)cc2)c(O)c1,-16,?,-17%,-4%,-11%,6%
Cc1cccc(CNc2cc(-c3cccc(C#N)c3)ncn2)c1,-3,nt,-4%,?,-8%,1%
C=CCNc1nc(C(=O)OCC(=O)c2ccc(C)c([N+](=O)[O-])c2)cs1,nt,13%,6%,nt,nt,nt
COc1ccc(-c2nc(C#N)c(NCCc3ccccc3)o2)cc1,0,-11%[59 µM],-2%,?,9%,?
CCO[C@H]1OC(C(=O)N2CCCCCCC2)=C[C@@H](c2ccccc2)[C@@H]1CCCO,-3,10%[59 µM],8%,2%,10%,2%
CCOc1ccc2nc(NC3=NC(c4ccc(OC)cc4)CC(=O)N3)nc(C)c2c1 (stereo not drawn),0,10µM*,22µM*,-13%,-3%,?
CCNc1nc(-c2cc(C)n(Cc3ccco3)c2C)cs1,-14,16µM*,22µM*,-19%,-1%,?
CCc1cccc2c(C(=O)COC(=O)c3ccc([N+](=O)[O-])s3)c[nH]c12,-4,?,2%,11µM*[quencher],-8%,7.1µM*
COCCCNc1oc(-c2ccc(COc3ccc(Cl)cc3)o2)nc1C#N,nt,8.9µM*,nt,11µM*[quencher],?,?
